In PubChem BioAssay (NCI):
About 79,000 compounds went through this panel and 15% of them were active in at least one assay; those are over-represented in the sample as a whole. A number with no mark means an inactive call. The source made the active and inactive calls. Cut-off read from the data, not from the text of the source: active = growth inhibition above about 70%; inactive = the rest.

Assay: NCI Yeast Anticancer Drug Screen. Data for the rad50 strain (AID 155);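 note: 0% = growth of vehicle-only cultures of the same strain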
Conditions: S. cerevisiae rad50 strain growth inhibition; at 50.0 µM; hits give high values
Procedure, shortened: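 Cells are treated with compound, grown, and their growth is then scored against vehicle-only cultures of the same repair-deficient yeast strain.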

Compound | growth inhibition
O=[N+]([O-])c1ccc(C(Br)Br)cc1 | 99.6% (active)
CC(C)(C)[Si](OC(=O)N(CCCl)CCCl)(c1ccccc1)c1ccccc1 | 67.2%
CCCCCCCC[N+]12CN3CN(CN(C3)C1)C2 | 1.75%
CC(C=O)[Se]c1ccccc1 (centres undefined) | 91.9% (active)
CCOP(=O)(N=Nc1cccnc1)OCC | 14%
COc1cc(/C=C/c2ccc(OC)c(O)c2)cc(OC)c1 | 98.3% (active)
ClC1CCCCC1[Se](Cl)(Cl)C1CCCCC1Cl (centres undefined) | 99% (active)
C/C(=N/NC(N)=S)c1ccc(Cl)cc1 | 96.5% (active)
O=C(Nc1ccccc1)c1cc([N+](=O)[O-])ccc1O.[Ni] | 69.3%
CC1(C)N=C(N)N=C(N)N1c1ccc(OCCCCNC(=O)Nc2ccc(S(=O)(=O)F)cc2)c(Cl)c1 | 98.3% (active)
Nc1nc(N)c(-c2ccc(Cl)c(Cl)c2)c(COc2ccc(CNC(=O)Nc3cccc(S(=O)(=O)F)c3)cc2Cl)n1 | 26.8%
CC(=O)[O-].CC(=O)[O-].O=C(N/N=C/c1cc(Cl)cc(Cl)c1[OH2+])c1ccncc1.[Co+2] | 51.6%
CC(Br)C(=O)C(CCN(C)C)(c1ccccc1)c1ccc(Br)s1 (centres undefined) | 4%
[N-]=[N+]=NC1(N=[N+]=[N-])C(=O)NN=C(c2ccccc2)C1=O (centres undefined) | 84% (active)
NC(=O)c1cc([N+](=O)[O-])c(Cl)c([N+](=O)[O-])c1Cl | 88.9% (active)
Nc1nc(N)c(-c2ccc(Cl)c(Cl)c2)c(CCc2ccc(CNC(=O)c3cccc(S(=O)(=O)F)c3)cc2)n1 | 62.7%
CCOC(=O)C(Cl)Cl | -32.4%
C1=C[N-]c2c3c(ccc2=C1)=CC=C[N-]3.C1=C[N-]c2c3c(ccc2=C1)=CC=C[N-]3.F[P-](F)(F)(F)(F)F.[Cu+2] | 99.3% (active)
CCCCCCCCCCC(=O)O.[Pb] | 55.5%
CN(Cc1ccccc1)CC(O)c1cccc(I)c1 (centres undefined) | 49.5%
CCOc1c(Br)cc(N=Cc2ccc(N(CCCl)CCCl)c(OC)c2)cc1Br | 85.2% (active)
COC(=O)C1ON(c2ccccc2)C2c3ccccc3-c3ccccc3C12 (centres undefined) | 58.2%
COc1ccccc1C(Cc1ccc(N2C(N)=NC(N)=NC2(C)C)cc1)C(=O)Nc1ccc(S(=O)(=O)F)cc1 (centres undefined) | 90.1% (active)
O=[N+]([O-])c1cc([N+](=O)[O-])c(Cl)s1 | 99.5% (active)

Assay: NCI Yeast Anticancer Drug Screen. Data for the mec2-1 strain (AID 157)
Conditions: S. cerevisiae mec2-1 strain, at 5.0 µM (retest, dose inferred, filed as 0.5), hits give high values
Procedure, shortened: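 Using mec2-1 yeast: add compound, measure growth, express inhibition versus vehicle-treated cultures.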

Compound | growth inhibition
COc1ccc(CN2CCCN(Cc3ccc(OC)cc3OC)C2c2ccc(N(CCCl)CCCl)cc2)c(OC)c1 | -9%
[Cl][Pt+2][Cl].[NH-]c1ccc([N+](=O)[O-])cc1[NH-] | 27%
O=C(Oc1ccc(S(=O)(=O)F)cc1F)c1ccccc1Cl | 5%
Oc1c(I)cc(I)cc1I | -3%
CCCCCCCCCCCCCCCC[N+](C)(C)CCOS(C)(=O)=O | 99% (active)
CN(C)CC1(N)C(=O)NC(=O)NC1=O | 4%
CC1=C(O)C(=O)C=C2C1=CC=C1[C@@]2(C)CC[C@@]2(C)[C@@H]3C[C@](C)(C(=O)O)CC[C@]3(C)CC[C@]12C | 74% (active)
CCC[CH2][Sn]([CH2]CCC)([N]=C=S)[N]=C=S | 92% (active)
O=C(C[n+]1ccccc1)C1CCc2ccccc2C1 (centres undefined) | 0%
[Cl][Pt][Cl].c1ccc([AsH](CC[AsH](c2ccccc2)c2ccccc2)c2ccccc2)cc1 | 99% (active)
COc1cc(/C=C\[N+](=O)[O-])ccc1O | 53%
Cc1sc(Cc2ccccc2)nc1-c1ccc(N=Cc2ccc(N(CCCl)CCCl)cc2)cc1 | 2%
CC1(C)C2CCC([CH2][Hg][Cl])C1C2 (centres undefined) | 100% (active)
CC12C(=O)C=CCC1=CCC1C2CCC2(O)C(=O)OC3(C)C4CC5(C)C(COC16OC23C5C6=O)C(=O)O4 (centres undefined) | 24%
O=C(CBr)OCC(Br)CBr (centres undefined) | 99% (active)
S=c1[nH]c2ccccc2s1.[Pb] | -1%
O=[N+]([O-])c1ccc(C(Br)Br)cc1 | 74% (active)
CC(C)(C)[Si](OC(=O)N(CCCl)CCCl)(c1ccccc1)c1ccccc1 | 10%
CCCCCCCC[N+]12CN3CN(CN(C3)C1)C2 | -2%
CC(C=O)[Se]c1ccccc1 (centres undefined) | 8%

Compound | growth inhibition
CCOP(=O)(N=Nc1cccnc1)OCC | 2%
COc1cc(/C=C/c2ccc(OC)c(O)c2)cc(OC)c1 | -4%
ClC1CCCCC1[Se](Cl)(Cl)C1CCCCC1Cl (centres undefined) | 45%
C/C(=N/NC(N)=S)c1ccc(Cl)cc1 | -17%
O=C(Nc1ccccc1)c1cc([N+](=O)[O-])ccc1O.[Ni] | 34%
CC1(C)N=C(N)N=C(N)N1c1ccc(OCCCCNC(=O)Nc2ccc(S(=O)(=O)F)cc2)c(Cl)c1 | -2%
Nc1nc(N)c(-c2ccc(Cl)c(Cl)c2)c(COc2ccc(CNC(=O)Nc3cccc(S(=O)(=O)F)c3)cc2Cl)n1 | -5%
CC(=O)[O-].CC(=O)[O-].O=C(N/N=C/c1cc(Cl)cc(Cl)c1[OH2+])c1ccncc1.[Co+2] | 17%
CC(Br)C(=O)C(CCN(C)C)(c1ccccc1)c1ccc(Br)s1 (centres undefined) | -9%
[N-]=[N+]=NC1(N=[N+]=[N-])C(=O)NN=C(c2ccccc2)C1=O (centres undefined) | 15%
NC(=O)c1cc([N+](=O)[O-])c(Cl)c([N+](=O)[O-])c1Cl | 41%
Nc1nc(N)c(-c2ccc(Cl)c(Cl)c2)c(CCc2ccc(CNC(=O)c3cccc(S(=O)(=O)F)c3)cc2)n1 | -1%
CCOC(=O)C(Cl)Cl | 3%
C1=C[N-]c2c3c(ccc2=C1)=CC=C[N-]3.C1=C[N-]c2c3c(ccc2=C1)=CC=C[N-]3.F[P-](F)(F)(F)(F)F.[Cu+2] | 52%
CCCCCCCCCCC(=O)O.[Pb] | -10%
CN(Cc1ccccc1)CC(O)c1cccc(I)c1 (centres undefined) | -3%
CCOc1c(Br)cc(N=Cc2ccc(N(CCCl)CCCl)c(OC)c2)cc1Br | -5%
COC(=O)C1ON(c2ccccc2)C2c3ccccc3-c3ccccc3C12 (centres undefined) | 27%
COc1ccccc1C(Cc1ccc(N2C(N)=NC(N)=NC2(C)C)cc1)C(=O)Nc1ccc(S(=O)(=O)F)cc1 (centres undefined) | 12%
O=[N+]([O-])c1cc([N+](=O)[O-])c(Cl)s1 | 99% (active)
